Screens: PubChem, National Center for Advancing Translational Sciences (NCATS)
NPC1 prom act: qHTS Assay for NPC1 Promoter Activators | Huh7 NPC1 promoter luciferase reporter, 24 h | Potency, µM (doses to about 9.22 µM), without a hit: top-dose activation, actives largely listed as activators | actives 2.4% (n = 320,000) | AID 485313, 2010; note: % of control where 0% means no effect; nearly all actives have a fitted effect of over 60% in size
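Luciferase expression driven by the NPC1 promoter was measured in stably transfected Huh7 cells after a 24 h compound incubation, using a luciferase reagent and a luminescence read.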
ELG1 genotoxic: qHTS screen for small molecules that induce genotoxicity in human embryonic kidney (HEK293T) cells expressing luciferase-tagged ELG1 | HEK293T ELG1-luciferase reporter, luminescence, 16 h | Potency, µM (titrated, usually from 46 µM), inactives show top-dose activity change, positive = activation, hits mostly activators | AID 504466, 2011 | actives 1.3% (n = 330,000); note: % of control where 0% means no effect; nearly all actives have a fitted effect of over 60% in size
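HEK293T cells expressing luciferase-tagged ELG1 were exposed to compound or DMSO vehicle for 16 hr at 37 °C and 5% CO2. Luciferase activity was then measured with ONE-Glo after 30 min at room temperature.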
SMN2 splice enh: qHTS Assay for Enhancers of SMN2 Splice Variant Expression | actives 2.8% (n = 210,000) | HEK293 SMN2-luciferase splicing reporter, luminescence, 30-36 h | Potency, µM (highest dose often 46.1 µM), without a hit: at the highest dose activity change, positive = activation, actives largely listed as activators; note: % of control where 0% means no effect; nearly all actives have a fitted effect of over 55% in size
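HEK293 cells carry an SMN2 […]–luciferase reporter in which exon 7 inclusion puts luciferase in frame. Cells were plated 10-12 h before compound addition, then incubated 30-36 h at 37C. ONE-Glo luminescence was read; sodium butyrate at 4.5 mM final served as control.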
FLuc counter: qHTS profiling assay for firefly luciferase inhibitor/activator using purifed enzyme and Km concentrations of substrates (counterscreen for miR-21 project). purified FLuc, Km substrates, luminescence inhibition. Potency, µM (series often up to 57.5 µM), inactives show at the highest dose activity change, negative = inhibition, hits mostly inhibitors. actives 6.9% (n = 360,000);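 note: plate controls were vehicle for no effect and reference inhibitor for full effect; nearly all actives have a fitted effect of over 55% in size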
Target sequence (P08659 whole entry, looked up): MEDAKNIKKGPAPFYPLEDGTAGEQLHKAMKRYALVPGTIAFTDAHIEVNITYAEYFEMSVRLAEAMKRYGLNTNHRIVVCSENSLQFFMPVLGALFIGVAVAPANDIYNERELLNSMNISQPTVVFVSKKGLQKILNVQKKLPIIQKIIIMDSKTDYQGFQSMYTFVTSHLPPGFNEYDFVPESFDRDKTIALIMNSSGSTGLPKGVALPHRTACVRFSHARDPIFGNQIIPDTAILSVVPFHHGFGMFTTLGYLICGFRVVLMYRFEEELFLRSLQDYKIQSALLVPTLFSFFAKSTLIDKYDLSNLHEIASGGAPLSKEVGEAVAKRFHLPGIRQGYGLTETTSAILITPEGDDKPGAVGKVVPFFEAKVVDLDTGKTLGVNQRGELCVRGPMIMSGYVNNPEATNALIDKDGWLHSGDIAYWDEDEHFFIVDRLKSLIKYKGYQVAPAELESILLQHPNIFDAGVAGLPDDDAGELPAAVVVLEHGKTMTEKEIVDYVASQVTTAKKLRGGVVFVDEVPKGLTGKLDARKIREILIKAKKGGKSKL
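Biochemical qHTS of compounds, final roughly 60 µM downward over six points, against 10 nM purified firefly luciferase using Km concentrations of substrates (10 uM D-luciferin, 10 uM ATP) in Tris acetate pH 7.5 buffer; luminescence output.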
Rab9 promoter act: qHTS Assay for Rab9 Promoter Activators | Huh7 Rab9 promoter-luciferase reporter, luminescence, 24 h | Potency, µM (highest dose often 9.22 µM), for inactives: at the highest dose activation, negative = inhibition, most hits filed as activators | actives 2.8% (n = 320,000) | AID 485297, 2010; note: % of control where 0% means no effect; nearly all actives have a fitted effect of over 60% in size
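Luminescence read-out: Huh7 cells stably expressing Rab9-luciferase, treated 24 h with compound at 37 °C, then lysed with luciferase reagent for 10 min at ambient before reading.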
KinaseGlo FLuc: Counterscreen for Luciferase (Kinase-Glo TM) Inhibition. Luciferin 4-monooxygenase (Photuris pensylvanica), Q27757. Kinase-Glo luciferase, ATP luminescence, 8 min. Potency, µM (series often up to 38.3 µM), without a hit: at the top dose activity change, negative = inhibition, usual class: inhibitors. actives 0.28% (n = 200,000); note: % is set by controls: 0 for no effect and ±100 for the full control effect; nearly all actives have a fitted effect of over 60% in size
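Compounds were added to a substrate mix at pH 7.2 (50 mM imidazole, 10 uM ATP, within the enzyme's linear range), followed by Kinase-Glo detection reagent; luminescence was measured after 8 minutes at ambient temperature.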
Starred values were filed as active, the others as inactive; u = inconclusive; x = no result shown; [ ] = another dose, or the depositor's remark. The list is not random: actives were taken first. Their share in the collection is about 7.5%. Calls come from the whole dose curve; as a rule, active = well fitted curve in the direction sought with a large enough effect; inconclusive = small, poorly fitted or top-dose-only effect, or another doubt; inactive = no such curve, though single readings can be large; an effect the other way counts as inactive or inconclusive. Potency is the fitted concentration of half-maximal effect.

SMILES | NPC1 prom act | ELG1 genotoxic | SMN2 splice enh | FLuc counter | Rab9 promoter act | KinaseGlo FLuc
COc1ccccc1-c1cc(C(=O)N2CCCc3ccccc32)no1 | 2.1% | 9.4% | 3.5% | u | 14.3% | 2.0%
Brc1ccccc1-n1nnc(-c2cccnc2)n1 | u | 10.1% | x | 16.9µM* | u | x
CC(Sc1ncnc2c1cnn2-c1ccccc1)C(=O)NCC1CCCO1 (stereo not given) | -4.9% | 2.0% | x | u | -4.4% | x
COc1cccc(Cc2nc3ccccc3nc2SCC(=O)NCc2ccc(C)cc2)c1 | x | x | x | -1.8% | x | x
COc1ccc(/C=N/NC(=O)c2cccc([N+](=O)[O-])c2)cc1O | -2.7% | 5.2% | -0.3% | 21.3µM* | -3.6% | -3.9%
O=C(CSc1ccsc1[N+](=O)[O-])NCCc1ccc(Cl)cc1 | 2.2% | 0.3% | -13.4% | -1.3% | -8.0% | 1.7%
CCOc1ccc(C2NC(=O)C(C#N)=C(S)N2c2ccc(OC)cc2)cc1OC (stereo not given) | 2.5% | 0.6% | -6.4% | 21.3µM* | 3.0% | -0.2%
CCCOc1ccc(C(=O)Nc2cc(-c3nc4ccccc4[nH]3)ccc2C)cc1 | x | x | -2.5% | u | x | x
CC(C)(C)c1csc(NC(=O)Cc2cccs2)n1 | 0.0% | 6.2% | -25.0% | 15.1µM* | 15.9% | 0.0%
Cc1ccc2nc(NC(=O)c3cc(=O)c4cc(C)c(C)cc4o3)sc2c1 | x | x | -5.0% | -7.8% | x | x
COc1cc(/C=N/NC(=O)c2nonc2C)ccc1O | -0.8% | 2.6% | 6.6% | u | -0.9% | -14.4%
Cc1ccc(C2NC(=O)c3c(sc4c3CCN(C)C4)N2)s1 (stereo not given) | u | 3.2% | -15.1% | 12µM* | u | 7.1%
Cc1ccc(NC(=O)c2cnc(SCC(=O)N3CCOCC3)n(C)c2=O)cc1C | x | x | x | 15.1µM* | x | x
CCOc1ccc(C(c2c(O)cc(C)n(CCOC)c2=O)N2CCN(c3ccccc3)CC2)cc1 (stereo not given) | x | x | x | -16.7% | x | x
O=C(Cc1nc2ccccc2[nH]c1=O)c1ccccc1 | 3.16µM* | u | 11.2µM* | 3.38µM* | 1.41µM* | -20.1%
CC(=O)CSc1ncnc2sc3c(c12)CCC(C)C3 (stereo not given) | 9.8% | 8.0% | 11.7% | 15.1µM* | 1.3% | 0.4%
COc1cccc(-c2csc(NNC(=O)c3cccs3)n2)c1 | -4.4% | 5.6% | x | u | -2.3% | x
COc1cc(/C=N/NC(=O)c2cc(C)oc2C)ccc1O | -2.0% | 5.9% | x | u | -2.6% | x
COC(=O)CSc1nnc(-c2ccc(OC)cc2OC)o1 | 3.3% | 5.6% | -0.8% | 21.3µM* | -0.6% | -5.5%
CSc1nccc(N/N=C/c2ccccc2)n1 | 1.58µM* | u | x | 2.69µM* | 1.41µM* | x
Cc1ccc2nc(SCC(=O)Nc3nnc(SCC(N)=O)s3)[nH]c2c1 | -0.6% | -0.3% | -0.9% | 16.9µM* | -1.3% | 1.7%
CCCNC(=O)NC(=O)COC(=O)CNS(=O)(=O)/C=C/c1ccccc1 | -0.5% | 1.7% | 1.3% | 3.0% | 0.7% | 3.3%
COc1ccc(-c2noc(COc3ccccc3OC)n2)cc1OC | 13.1% | u | 11.9% | u | 2.8% | -1.6%
COc1ccc(NC(=O)CSc2nncs2)cc1S(=O)(=O)N1CCCCC1 | x | 0.3% | x | x | x | x
Cc1ccc(-c2nnc(-c3cccs3)o2)cc1 | 3.55µM* | 5.17µM* | 12.6µM* | 6.75µM* | 1.58µM* | -7.5%
SMILES | NPC1 prom act | ELG1 genotoxic | SMN2 splice enh | FLuc counter | Rab9 promoter act | KinaseGlo FLuc
Cc1ccc(NC(=O)c2ccc3nc[nH]c3c2)c(O)c1 | 3.16µM* | u | 12.6µM* | 19µM* | u | -4.0%
Cc1occc1C(=O)N/N=C/c1ccccn1 | 24.9% | u | x | u | u | u
Cc1ccc2nc(-c3ccc(NS(=O)(=O)c4ccccc4)cc3)sc2c1 | 15.1% | 7.4% | 2.7%[1.84 µM] | 13.5µM* | 12.5% | -4.1%
Cc1ccc(-c2cc(C(=O)N/N=C/c3ccc([N+](=O)[O-])o3)c3ccccc3n2)o1 | u | -4.7% | x | 0.301µM* | u | x
CC1CCCC(C)N1CCNC(=O)CCc1nnc2n(Cc3ccccc3)c(=O)c3ccccc3n12 (stereo not given) | -0.9% | -0.3% | x | -2.1% | -2.0% | x
COC(=O)C1=NN(C(=O)c2cccc(Br)c2)C(O)(c2ccc(Cl)cc2)C1 (stereo not given) | -0.6% | 3.9% | x | 10.7µM* | -4.0% | x
C/C(=N\OCc1cccc(C(=O)O)c1)c1ccc(Cl)cc1 | u | u | x | 0.0953µM* | 0.0891µM* | x
O/N=C/c1ccc2ccccc2c1 | 9.5% | 2.6% | x | -19.7% | -13.1% | -0.1%
S=C(NCc1ccccc1)NNc1ccccc1 | 0.6% | -3.8% | x | -5.5% | -8.1% | x
CCn1cc(C(=O)N[C@@H](CCSC)C(=O)NCCCOC)c(=O)c2cc3c(cc21)OCO3 | -1.4% | 2.0% | x | 1.5% | -2.9% | x
CCNC(=S)N1CCN(c2nc(-c3cccc(OC)c3)cs2)CC1 | 2.6% | -8.1% | x | 19µM* | 3.3% | x
O=C(Nc1cccc(-c2nc3ccccc3s2)c1)c1cc(=O)c2ccccc2o1 | 0.3% | 12.9% | 0.8% | -4.3% | -0.8% | 2.1%
O=C(c1cc2cc(Cl)ccc2o1)N1CCCCCC1 | u | 12.8% | x | 2.5% | 3.98µM* | x
O=C(CS(=O)CC(=O)Nc1cccnc1)Nc1ccc(F)cc1 (stereo not given) | -7.4% | 1.4% | x | 1.1% | 2.9% | x
O=c1c2ccccc2nc(COc2ccccc2)n1/N=C/c1ccc(O)c(O)c1 | -5.9% | -6.3% | x | 26.9µM* | -20.3% | x
CC(C)(C)C1CCc2c(sc(NC(=O)c3ccncc3)c2C(N)=O)C1 (stereo not given) | 18.3% | -7.0% | 3.2% | 2.69µM* | 17.4% | 2.1%
CCc1ccc(NC(=S)N2CCN(C)CC2)cc1 | 29.2% | u | x | 6.01µM* | u | x
COc1ccc(NC(=O)c2c(NCc3cccc(F)c3)sc3c2CCC3)c(OC)c1 | x | x | x | 1.0% | x | x
COc1ccc(Nc2nc(-c3ccc(OC)cc3)c(CCC(=O)O)s2)cc1 | -4.7% | 3.2% | x | u | -8.0% | x
CCC(=O)N1CCc2cc(S(=O)(=O)NC(Cc3ccccc3)C(=O)Nc3ccc(C)cc3)ccc21 (stereo not given) | x | x | -15.7% | -4.4% | x | x
O=C(CCSc1nnnn1-c1ccccc1)N1CCOCC1 | 11.4% | 10.9% | 29.7% | -3.8% | 11.7% | 2.6%
COc1ccc(-c2csc(N3CCC(c4ccccc4)C3)n2)cc1 (stereo not given) | u | 11.8% | -23.5% | 4.26µM* | u | 0.4%
